Measured values taken from the supplement of paper PMC4022240.
± gives the standard deviation.

Assays:
Test in all cases: peptide microarray binding signal (635 nm), min-max normalized on array (fraction of array maximum); higher = stronger binding
Settings in all cases: peptide region: H2B 7-19
[1] = molecular target: T1, HaloTag-ATRX ADD domain (163-292)
T1 chain: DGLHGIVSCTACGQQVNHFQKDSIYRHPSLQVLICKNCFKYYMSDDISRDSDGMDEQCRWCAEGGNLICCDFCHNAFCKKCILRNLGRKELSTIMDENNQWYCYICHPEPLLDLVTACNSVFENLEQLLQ
Procedure: (§1)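 Histone 13-mer peptides were synthesized as cellulose conjugates with a C-terminal 20-atom PEG linker and printed in triplicate on nitrocellulose. The sequence given is the unmodified backbone; PTMs (Kme1/2/3, Kac, Sph/Tph, Rme/Rme2a/Rme2s, Rcit) are listed in the label and the 'peptide modifications' condition. Slides were probed at 4 °C for 1 h with biotin-labelled (HQ)5-HaloTag reader fusions (ATRX-ADD, ING2-PHD) then streptavidin-Alexa647, or with rabbit histone antibodies then anti-rabbit Alexa647. The mean 635 nm signal of the triplicate spots was scaled 0-1 between the lowest and highest values on each array.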

[2] = molecular target: HaloTag-ING2 PHD (mouse Ing2 200-280)
Procedure: as §1

[3] = molecular target: anti-H3K4me3 antibody ab8580
Procedure: as §1

[4] = molecular target: anti-H3K9me3 antibody ab8898
Procedure: as §1

[5] = peptide modifications: H2BK11ac H2BK12ac, binder concentration: 1:2,000 dilution
[6] = peptide modifications: H2BK11ac H2BK12ac, binder concentration: 1:10,000 dilution
[7] = peptide modifications: H2BK15ac H2BK16ac, binder concentration: 1:2,000 dilution
[8] = peptide modifications: H2BK15ac H2BK16ac, binder concentration: 1:10,000 dilution
[9] = peptide modifications: H2BK12ac H2BK15ac, binder concentration: 1:2,000 dilution
[10] = peptide modifications: H2BK12ac H2BK15ac, binder concentration: 1:10,000 dilution
[11] = peptide modifications: H2BK11ac H2BK15ac, binder concentration: 1:2,000 dilution
[12] = peptide modifications: H2BK11ac H2BK15ac, binder concentration: 1:10,000 dilution
[13] = peptide modifications: H2BK11ac H2BS14ph H2BK15ac H2BK16ac, binder concentration: 1:2,000 dilution
[14] = peptide modifications: H2BK11ac H2BS14ph H2BK15ac H2BK16ac, binder concentration: 1:10,000 dilution
[15] = peptide modifications: H2BK11ac H2BK15ac H2BK16ac, binder concentration: 1:2,000 dilution
[16] = peptide modifications: H2BK11ac H2BK15ac H2BK16ac, binder concentration: 1:10,000 dilution
[17] = peptide modifications: H2BK12ac H2BS14ph H2BK15ac H2BK16ac, binder concentration: 1:2,000 dilution
[18] = peptide modifications: H2BK12ac H2BS14ph H2BK15ac H2BK16ac, binder concentration: 1:10,000 dilution
[19] = peptide modifications: H2BK12ac H2BK15ac H2BK16ac, binder concentration: 1:2,000 dilution
[20] = peptide modifications: H2BK12ac H2BK15ac H2BK16ac, binder concentration: 1:10,000 dilution
[21] = peptide modifications: H2BK11ac H2BK16ac, binder concentration: 1:2,000 dilution
[22] = peptide modifications: H2BK11ac H2BK16ac, binder concentration: 1:10,000 dilution
[23] = peptide modifications: H2BS14ph, binder concentration: 1:2,000 dilution
[24] = peptide modifications: H2BS14ph, binder concentration: 1:10,000 dilution

APAPKKGSKKAVT [H2B 7-19 A P A P Kac Kac G S K K A V T]
peptide microarray binding signal ([1]; peptide modifications: H2BK11ac H2BK12ac, binder concentration: 50 nM): 0.00411 ± 0.00015
peptide microarray binding signal ([1]; peptide modifications: H2BK11ac H2BK12ac, binder concentration: 500 nM): 0.0031 ± 0.001
peptide microarray binding signal ([2]; peptide modifications: H2BK11ac H2BK12ac, binder concentration: 10 nM): 0.00603 ± 0.00082
peptide microarray binding signal ([2]; peptide modifications: H2BK11ac H2BK12ac, binder concentration: 100 nM): 0.00822 ± 0.001
peptide microarray binding signal [3, 5]: 0.000245 ± 2.6e-06
peptide microarray binding signal [3, 6]: 0.000913 ± 1.6e-05
peptide microarray binding signal [4, 5]: 0.000906 ± 4.5e-05
peptide microarray binding signal [4, 6]: 0.00127 ± 1.3e-05

APAPKKGSKKAVT [H2B 7-19 A P A P K K G S Kac Kac A V T]
peptide microarray binding signal ([1]; peptide modifications: H2BK15ac H2BK16ac, binder concentration: 50 nM): 0.00539 ± 7.7e-05
peptide microarray binding signal ([1]; peptide modifications: H2BK15ac H2BK16ac, binder concentration: 500 nM): 0.00995 ± 0.00033
peptide microarray binding signal ([2]; peptide modifications: H2BK15ac H2BK16ac, binder concentration: 10 nM): 0.0115 ± 0.00069
peptide microarray binding signal ([2]; peptide modifications: H2BK15ac H2BK16ac, binder concentration: 100 nM): 0.0164 ± 0.004
peptide microarray binding signal [3, 7]: 0.00217 ± 0.0011
peptide microarray binding signal [3, 8]: 0.00131 ± 5.7e-05
peptide microarray binding signal [4, 7]: 0.00133 ± 5.4e-05
peptide microarray binding signal [4, 8]: 0.00185 ± 6.1e-05

APAPKKGSKKAVT [H2B 7-19 A P A P K Kac G S Kac K A V T]
peptide microarray binding signal ([1]; peptide modifications: H2BK12ac H2BK15ac, binder concentration: 50 nM): 0.00342 ± 5.6e-05
peptide microarray binding signal ([1]; peptide modifications: H2BK12ac H2BK15ac, binder concentration: 500 nM): 0.00938 ± 0.0002
peptide microarray binding signal ([2]; peptide modifications: H2BK12ac H2BK15ac, binder concentration: 10 nM): 0.00609 ± 0.00019
peptide microarray binding signal ([2]; peptide modifications: H2BK12ac H2BK15ac, binder concentration: 100 nM): 0.00503 ± 0.00011
peptide microarray binding signal [3, 9]: 0.00285 ± 0.0017
peptide microarray binding signal [3, 10]: 0.0012 ± 3.2e-05
peptide microarray binding signal [4, 9]: 0.000966 ± 7.9e-05
peptide microarray binding signal [4, 10]: 0.000923 ± 9.6e-06

APAPKKGSKKAVT [H2B 7-19 A P A P Kac K G S Kac K A V T]
peptide microarray binding signal ([1]; peptide modifications: H2BK11ac H2BK15ac, binder concentration: 50 nM): 0.00295 ± 3.3e-05
peptide microarray binding signal ([1]; peptide modifications: H2BK11ac H2BK15ac, binder concentration: 500 nM): 0.00457 ± 5.4e-05
peptide microarray binding signal ([2]; peptide modifications: H2BK11ac H2BK15ac, binder concentration: 10 nM): 0.00686 ± 0.00014
peptide microarray binding signal ([2]; peptide modifications: H2BK11ac H2BK15ac, binder concentration: 100 nM): 0.0056 ± 0.00049
peptide microarray binding signal [3, 11]: 0.00319 ± 0.0012
peptide microarray binding signal [3, 12]: 0.000913 ± 2.8e-05
peptide microarray binding signal [4, 11]: 0.00104 ± 1.4e-05
peptide microarray binding signal [4, 12]: 0.0015 ± 4.4e-05

APAPKKGSKKAVT [H2B 7-19 A P A P Kac K G Sph Kac Kac A V T]
peptide microarray binding signal ([1]; peptide modifications: H2BK11ac H2BS14ph H2BK15ac H2BK16ac, binder concentration: 50 nM): 0.00323 ± 0.00013
peptide microarray binding signal ([1]; peptide modifications: H2BK11ac H2BS14ph H2BK15ac H2BK16ac, binder concentration: 500 nM): 0.00167 ± 0.00033
peptide microarray binding signal ([2]; peptide modifications: H2BK11ac H2BS14ph H2BK15ac H2BK16ac, binder concentration: 10 nM): 0.00388 ± 8.9e-05
peptide microarray binding signal ([2]; peptide modifications: H2BK11ac H2BS14ph H2BK15ac H2BK16ac, binder concentration: 100 nM): 0.00269 ± 0.00017
peptide microarray binding signal [3, 13]: 0.000245 ± 1e-05
peptide microarray binding signal [3, 14]: 0.0012 ± 4.3e-05
peptide microarray binding signal [4, 13]: 0.000529 ± 1.3e-05
peptide microarray binding signal [4, 14]: 0.000865 ± 1.8e-05

APAPKKGSKKAVT [H2B 7-19 A P A P Kac K G S Kac Kac A V T]
peptide microarray binding signal ([1]; peptide modifications: H2BK11ac H2BK15ac H2BK16ac, binder concentration: 50 nM): 0.005642 ± 4e-05
peptide microarray binding signal ([1]; peptide modifications: H2BK11ac H2BK15ac H2BK16ac, binder concentration: 500 nM): 0.0203 ± 0.002
peptide microarray binding signal ([2]; peptide modifications: H2BK11ac H2BK15ac H2BK16ac, binder concentration: 10 nM): 0.00776 ± 0.00056
peptide microarray binding signal ([2]; peptide modifications: H2BK11ac H2BK15ac H2BK16ac, binder concentration: 100 nM): 0.0162 ± 0.0017
peptide microarray binding signal [3, 15]: 0.0139 ± 0.0047
peptide microarray binding signal [3, 16]: 0.00245 ± 0.0001
peptide microarray binding signal [4, 15]: 0.00378 ± 0.00028
peptide microarray binding signal [4, 16]: 0.00254 ± 0.0001

APAPKKGSKKAVT [H2B 7-19 A P A P K Kac G Sph Kac Kac A V T]
peptide microarray binding signal ([1]; peptide modifications: H2BK12ac H2BS14ph H2BK15ac H2BK16ac, binder concentration: 50 nM): 0.00257 ± 9.2e-05
peptide microarray binding signal ([1]; peptide modifications: H2BK12ac H2BS14ph H2BK15ac H2BK16ac, binder concentration: 500 nM): 0.00224 ± 5e-05
peptide microarray binding signal ([2]; peptide modifications: H2BK12ac H2BS14ph H2BK15ac H2BK16ac, binder concentration: 10 nM): 0.005013 ± 2.5e-05
peptide microarray binding signal ([2]; peptide modifications: H2BK12ac H2BS14ph H2BK15ac H2BK16ac, binder concentration: 100 nM): 0.00213 ± 9.1e-05
peptide microarray binding signal [3, 17]: 0.000793 ± 0.00015
peptide microarray binding signal [3, 18]: 0.000799 ± 8.3e-06
peptide microarray binding signal [4, 17]: 0.000423 ± 8.2e-06
peptide microarray binding signal [4, 18]: 0.0011 ± 4e-05

APAPKKGSKKAVT [H2B 7-19 A P A P K Kac G S Kac Kac A V T]
peptide microarray binding signal ([1]; peptide modifications: H2BK12ac H2BK15ac H2BK16ac, binder concentration: 50 nM): 0.00505 ± 0.00068
peptide microarray binding signal ([1]; peptide modifications: H2BK12ac H2BK15ac H2BK16ac, binder concentration: 500 nM): 0.00719 ± 0.0027
peptide microarray binding signal ([2]; peptide modifications: H2BK12ac H2BK15ac H2BK16ac, binder concentration: 10 nM): 0.00621 ± 0.0005
peptide microarray binding signal ([2]; peptide modifications: H2BK12ac H2BK15ac H2BK16ac, binder concentration: 100 nM): 0.00631 ± 0.00038
peptide microarray binding signal [3, 19]: 0.00068 ± 9e-05
peptide microarray binding signal [3, 20]: 0.001541 ± 1.5e-05
peptide microarray binding signal [4, 19]: 0.00104 ± 4.9e-05
peptide microarray binding signal [4, 20]: 0.00133 ± 4e-05

APAPKKGSKKAVT [H2B 7-19 A P A P Kac K G S K Kac A V T]
peptide microarray binding signal ([1]; peptide modifications: H2BK11ac H2BK16ac, binder concentration: 50 nM): 0.00401 ± 5.5e-05
peptide microarray binding signal ([1]; peptide modifications: H2BK11ac H2BK16ac, binder concentration: 500 nM): 0.0108 ± 0.00051
peptide microarray binding signal ([2]; peptide modifications: H2BK11ac H2BK16ac, binder concentration: 10 nM): 0.00788 ± 0.0021
peptide microarray binding signal ([2]; peptide modifications: H2BK11ac H2BK16ac, binder concentration: 100 nM): 0.00751 ± 0.00032
peptide microarray binding signal [3, 21]: 0.00815 ± 0.00023
peptide microarray binding signal [3, 22]: 0.00108 ± 1.9e-05
peptide microarray binding signal [4, 21]: 0.00178 ± 9e-05
peptide microarray binding signal [4, 22]: 0.00133 ± 4.6e-05

APAPKKGSKKAVT [H2B 7-19 A P A P K K G Sph K K A V T]
peptide microarray binding signal ([1]; peptide modifications: H2BS14ph, binder concentration: 50 nM): 0.00226 ± 0.00011
peptide microarray binding signal ([1]; peptide modifications: H2BS14ph, binder concentration: 500 nM): 0.00381 ± 2.8e-05
peptide microarray binding signal ([2]; peptide modifications: H2BS14ph, binder concentration: 10 nM): 0.00263 ± 3.9e-05
peptide microarray binding signal ([2]; peptide modifications: H2BS14ph, binder concentration: 100 nM): 0.00163 ± 1.7e-05
peptide microarray binding signal [3, 23]: 0.000302 ± 3.1e-06
peptide microarray binding signal [3, 24]: 0.000799 ± 1.7e-05
peptide microarray binding signal [4, 23]: 0.000438 ± 3.5e-05
peptide microarray binding signal [4, 24]: 0.00075 ± 4e-05
